36 molecules from PubChem BioAssay can be followed below.

Torsin-1A-interacting protein 1 (Homo sapiens), sequence (Q5JTV8 whole entry, looked up): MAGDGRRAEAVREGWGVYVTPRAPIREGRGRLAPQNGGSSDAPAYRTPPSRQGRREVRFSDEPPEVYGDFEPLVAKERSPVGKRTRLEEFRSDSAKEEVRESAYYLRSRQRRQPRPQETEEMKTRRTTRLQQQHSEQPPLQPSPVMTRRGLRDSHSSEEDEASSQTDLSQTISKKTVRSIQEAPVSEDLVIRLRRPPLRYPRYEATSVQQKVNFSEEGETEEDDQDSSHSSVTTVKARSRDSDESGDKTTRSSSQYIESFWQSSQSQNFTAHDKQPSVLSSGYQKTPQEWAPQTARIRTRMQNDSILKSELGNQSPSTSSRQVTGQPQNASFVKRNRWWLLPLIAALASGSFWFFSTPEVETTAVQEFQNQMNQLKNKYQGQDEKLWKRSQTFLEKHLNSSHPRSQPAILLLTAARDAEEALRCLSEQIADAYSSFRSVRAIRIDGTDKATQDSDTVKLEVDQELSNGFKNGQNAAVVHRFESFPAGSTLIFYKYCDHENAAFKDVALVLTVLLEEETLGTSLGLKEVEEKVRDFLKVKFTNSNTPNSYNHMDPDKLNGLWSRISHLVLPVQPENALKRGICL

Test system in the first assay: not listed separately
Briefly: small-molecule microarray binders of probe aNog, primary screen, biochemical, biotinylated probe, 635/667 nm fluorescence (AID 1115).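 Further: probe is biotinylated aNog protein used at 0.15 µg/mL for 1 h at 4 C; z-score combines 667 nm fluorescence of each spot with its signal to noise.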 Conditions: higher = more signal.
In the case of `Cc1ccc(S[C@]2(C(=O)NCCCN(C)C)CC(=O)N(C(C)C)[C@@H]2c2ccc(CO)cc2I)cc1`, the composite z-score is -0.487.

`Cc1ccc(N2C(=O)c3ccccc3[C@](C)(C(=O)NCCN3CCOCC3)[C@@H]2c2ccc(CO)cc2)nc1` registered a composite z-score of -0.244.

`COC(=O)C(CC#Cc1ccc2c(c1)[C@]1(C(=O)N2)[C@H](C(=O)N2CCCCCCC2)[C@H]2C(=O)O[C@H](c3ccccc3)[C@H](c3ccccc3)N2[C@@H]1c1ccccc1OCCO)C(=O)OC`: the composite z-score stood at 3.79.

Another assay addresses Torsin-1A-interacting protein 1 (Homo sapiens) (UniProt Q5JTV8). In words: LAP1 binders from COS7 cell lysate, primary screen, small-molecule microarray, 635/667 nm fluorescence (AID 1116). Conditions: COS7-hLAP1 lysate binding, 635 nm fluorescence, higher = more signal.
The molecule `Oc1ccc2cc[n+](Cc3cccc(OC(F)(F)F)c3)cc2c1` yielded a composite z-score of -0.0554.

Molecule `CC1CC/C=C\[C@H]2OC34C=CCN(CCN5CCOCC5)C(=O)[C@H]3N(CCCCCO)C(=O)[C@@H]4C2C(=O)O1` (some centres undefined) yielded a composite z-score of -0.595.

`C=C(C(=O)CC[C@@H](OC(=O)c1cccnc1)c1ccc(CO)o1)C(C)C`: the composite z-score worked out at 1.35.

The molecule `C=CCC(OC(C)=O)[C@@H]1[C@@H](N(Cc2cc3ccccc3o2)C(=O)c2cccc3ccccc23)c2cc(OCCCO)ccc2N1C(=O)Cc1ccc(OC)cc1` (some centres undefined) returned a composite z-score of 0.153.

The molecule `C=CCN1C(=O)[C@]2(COC(c3ccc(OCCCO)cc3)=N2)Cc2ccccc21` registered a composite z-score of 2.59.

The molecule `O=C(NCc1ccccc1)[C@@H]1c2ccccc2C(=O)N(C2CCCCC2)[C@H]1c1ccc(CO)cc1` returned a composite z-score of 0.089.

Take `[N-]=[N+]=NCc1ccccc1C[C@@]1(C(=O)NCc2ccccc2)N=C(c2ccc(OCCCO)cc2)O[C@@H]1c1ccccc1CN=[N+]=[N-]`: the composite z-score turned out to be 2.59.

`CCOC(=O)C=Cc1cccc(OC)c1O` registered a composite z-score of -0.0817.

The molecule `CN(C)CCCC[C@@H]1NC(=O)[C@H]2C[C@@H](C(=O)NCCCCCNC(=O)CS)[C@@H](c3ccc(O)cc3)N2C1=O` yielded a composite z-score of 0.172.

For `COC(=O)[C@@]1(Cc2ccccc2)[C@H]2c3cc(C(=O)N(C)C)n(Cc4cc(F)c(F)c(F)c4)c3C[C@H]2CN1C(=O)c1ccccc1`, the composite z-score was 0.845.

As for `C=C(C)[C@@H]1CC=C(C(O)C2C=CC3C(=O)N(Cc4ccccc4)C(=O)C3N2n2cnnc2)CC1` (some centres undefined), the composite z-score is 0.401.

On to `O=C(NCCN1CCOCC1)[C@@H]1c2ccccc2C(=O)N(Cc2cc(F)cc(C(F)(F)F)c2)[C@H]1c1ccc(CO)cc1`, for which the composite z-score turned out to be 0.812.

In the case of `O=C1O[C@H](c2ccccc2)[C@H](c2ccccc2)N2[C@H]1[C@@H](C(=O)NC[C@H](O)c1ccccc1)[C@]1(C(=O)Nc3ccc(C#CC4(O)CCCCCC4)cc31)[C@H]2c1ccccc1OCCO`, the composite z-score turned out to be 0.791.

Molecule `C=C(/C(=C/C[C@@H](OC(=O)c1ccncc1)c1ccc(CO)o1)c1cc(C(=O)OC)ccc1OC)C(C)C` displayed a composite z-score of 0.815.

Molecule `COc1ccc([Si](C)(C)[C@@H]2[C@@H](CCO)O[C@]3(C(=O)N(Cc4ccccc4)c4ccc(N(C=O)c5ccccc5)cc43)[C@H]2C)cc1` displayed a composite z-score of 0.301.

For `CCCCCCC#C[Si](O[C@H](c1ccccc1)c1cn([C@H](C)c2ccccc2)nn1)(C(C)C)C(C)C`, the composite z-score was -0.0802.

In turn, `[N-]=[N+]=NCc1ccccc1[C@@H]1OC(c2ccc(OCCCO)cc2)=N[C@]1(Cc1ccccc1)C(=O)O` came in with a composite z-score of 0.767.

On to `CCCC[C@@H]1C[C@H]1[C@@H](NC(=O)c1ccccc1)c1ccc(-c2ccccc2)cc1`, for which the composite z-score came to 0.0036.

With `Cc1ccc(S[C@]2(C(=O)NCCN3CCOCC3)CC(=O)N(C3CCCCC3)[C@@H]2c2ccc(CO)cc2)cc1`, the composite z-score came out at 0.347.

`CC(C)NC(=O)[C@@]1(c2ccc([N+](=O)[O-])cc2)CC(=O)N(C(C)C)[C@@H]1c1ccc(CO)cc1` gave a composite z-score of -0.534.

`C=CCN1Cc2ccccc2C[C@@]2(COC(c3ccc(OCCCO)cc3)=N2)C1=O`: the composite z-score came to 1.33.

`COCCn1c(C(=O)N2CCCC2)cc2c1C[C@H]1CN(C(=O)c3ccccc3)[C@@](Cc3ccc(OC)cc3)(C(=O)OC)[C@@H]21`: the composite z-score turned out to be 3.21.

The molecule `C=C[C@@H](C)[C@@H](OC(=O)Nc1ccc(OC)cc1)c1ccc(O)c2ccccc12` came in with a composite z-score of -0.0999.

Turning to `COCCOC(=O)N1C(=O)[C@@]2(c3ccccc31)[C@H](C(=O)N1CCCCCCC1)[C@H]1C(=O)O[C@H](c3ccccc3)[C@H](c3ccccc3)N1[C@@H]2c1ccccc1OCCO`, the composite z-score was found to be 4.19.

In turn, `COCCn1c(C(=O)N(C)C)cc2c1C[C@H]1CN(C(=O)c3ccccc3)[C@@](Cc3ccc(F)cc3)(C(=O)OC)[C@@H]21` had a composite z-score of 0.153.

In the case of `CC(C)N1C(=O)c2ccccc2[C@](C)(C(=O)NCCCN(C)C)[C@@H]1c1ccc(CO)cc1`, the composite z-score was 4.42.

`O=C1C2C=CC(C(O)c3ccc(-c4ccccc4)s3)N(Nc3ccccc3F)C2C(=O)N1c1ccccc1` (centres undefined) yielded a composite z-score of 0.599.

`CN1C(=O)C2C(C1=O)C1C=C(c3ccc(CO)cc3)C2C(C2CC2)N1Cc1sc2ccccc2c1Cl` (centres undefined) returned a composite z-score of 2.06.

For the molecule `CO[C@H]1O[C@H](CO)[C@@H](OC(=O)Nc2ccc3c(c2)OCO3)[C@H](OC(=O)Nc2ccc3c(c2)OCO3)[C@H]1OC(=O)Nc1ccc2c(c1)OCO2`, the composite z-score is 1.21.

Consider `C=CC[C@]1(C(=O)NCCN2CCOCC2)N=C(c2ccc(OCCCO)cc2)O[C@H]1c1ccccc1N=[N+]=[N-]`, for which the composite z-score came out at 1.36.

`C=CCNC(=O)[C@@H]1[C@H]2C(=O)O[C@H](c3ccccc3)[C@H](c3ccccc3)N2[C@H](c2ccccc2OCCO)[C@@]12C(=O)N(C(=O)OCCOC)c1ccc(C#CCC(C(=O)OC)C(=O)OC)cc12` registered a composite z-score of 2.74.

In turn, `CC(C)[C@H]1COC(=O)N1C(=O)[C@H]1[C@@H](c2ccccc2)N(c2ccccc2)O[C@@H]1C` registered a composite z-score of 0.15.

For `O=C1O[C@@H](c2ccccc2)[C@@H](c2ccccc2)N2[C@@H](c3ccc(O)cc3)[C@]3(C(=O)Nc4ccc(C#CCCO)cc43)[C@@H](C(=O)O)[C@H]12`, the composite z-score is 1.66.

In turn, `Cc1ccc(S[C@]2(C(=O)NCCCN(C)C)CC(=O)N(C(C)C)[C@@H]2c2ccc(CO)cc2I)cc1` yielded a composite z-score of 0.309.

`Cc1ccc(N2C(=O)c3ccccc3[C@](C)(C(=O)NCCN3CCOCC3)[C@@H]2c2ccc(CO)cc2)nc1` showed a composite z-score of -0.869.

Molecule `COC(=O)C(CC#Cc1ccc2c(c1)[C@]1(C(=O)N2)[C@H](C(=O)N2CCCCCCC2)[C@H]2C(=O)O[C@H](c3ccccc3)[C@H](c3ccccc3)N2[C@@H]1c1ccccc1OCCO)C(=O)OC` came in with a composite z-score of 6.01.
